Measured values published in the supplement of paper PMC10849652.
Of roughly 7,900 targets only a part is listed; those with a hit were picked by preference. About 0.6% of all pairs of compound and target were hits.

compound: Cc1cccc(CC(=O)N2CCc3c2ccc(-c2cn(C)c4ncnc(N)c24)c3F)n1; test: log2 fold change, soluble protein after heating vs DMSO (PISA); higher = thermal stabilisation; K562 cells, 10 uM, 30 min; active = over 0.2 and 3.5 SD of the protein, either way, in both replicates (recomputed)
Summary of the method: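 K562 cells (2×10^6 cells/mL) were treated with 10 μM compound for 30 min, and aliquots were heated for 3 min over 48°C-58°C. Pooled aliquots were extracted in PBS with 0.5% NP-40 at 4°C, and the supernatant after 21,000xg for 90 min was measured by TMTpro 16plex LC-MS/MS with channel sums equalised. Reported thermal stability, relative to control samples and from duplicates, is a log2 fold change.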

Chain of UniProt P16152 (P16152 whole entry, looked up): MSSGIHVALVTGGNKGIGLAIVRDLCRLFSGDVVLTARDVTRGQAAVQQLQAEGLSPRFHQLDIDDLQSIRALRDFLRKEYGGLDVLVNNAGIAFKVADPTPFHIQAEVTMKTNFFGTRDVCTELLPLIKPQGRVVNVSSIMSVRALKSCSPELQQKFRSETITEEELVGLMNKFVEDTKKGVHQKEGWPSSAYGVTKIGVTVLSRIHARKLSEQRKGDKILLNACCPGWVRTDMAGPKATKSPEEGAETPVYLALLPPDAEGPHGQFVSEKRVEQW
Chain of UniProt P83916 (P83916 whole entry, looked up): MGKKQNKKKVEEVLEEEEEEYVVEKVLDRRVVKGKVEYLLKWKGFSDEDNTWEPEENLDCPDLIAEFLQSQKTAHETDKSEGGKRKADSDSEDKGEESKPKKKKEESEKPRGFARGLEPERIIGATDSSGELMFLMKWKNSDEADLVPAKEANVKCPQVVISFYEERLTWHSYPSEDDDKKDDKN
Chain of UniProt Q8N1A6 (Q8N1A6 whole entry, looked up): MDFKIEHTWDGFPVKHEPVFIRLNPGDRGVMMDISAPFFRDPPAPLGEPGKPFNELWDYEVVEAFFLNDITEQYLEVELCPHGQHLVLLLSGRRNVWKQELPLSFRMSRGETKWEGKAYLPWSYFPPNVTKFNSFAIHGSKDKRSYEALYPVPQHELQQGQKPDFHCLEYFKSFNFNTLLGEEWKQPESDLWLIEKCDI
Chain of UniProt Q14839 (Q14839 whole entry, looked up): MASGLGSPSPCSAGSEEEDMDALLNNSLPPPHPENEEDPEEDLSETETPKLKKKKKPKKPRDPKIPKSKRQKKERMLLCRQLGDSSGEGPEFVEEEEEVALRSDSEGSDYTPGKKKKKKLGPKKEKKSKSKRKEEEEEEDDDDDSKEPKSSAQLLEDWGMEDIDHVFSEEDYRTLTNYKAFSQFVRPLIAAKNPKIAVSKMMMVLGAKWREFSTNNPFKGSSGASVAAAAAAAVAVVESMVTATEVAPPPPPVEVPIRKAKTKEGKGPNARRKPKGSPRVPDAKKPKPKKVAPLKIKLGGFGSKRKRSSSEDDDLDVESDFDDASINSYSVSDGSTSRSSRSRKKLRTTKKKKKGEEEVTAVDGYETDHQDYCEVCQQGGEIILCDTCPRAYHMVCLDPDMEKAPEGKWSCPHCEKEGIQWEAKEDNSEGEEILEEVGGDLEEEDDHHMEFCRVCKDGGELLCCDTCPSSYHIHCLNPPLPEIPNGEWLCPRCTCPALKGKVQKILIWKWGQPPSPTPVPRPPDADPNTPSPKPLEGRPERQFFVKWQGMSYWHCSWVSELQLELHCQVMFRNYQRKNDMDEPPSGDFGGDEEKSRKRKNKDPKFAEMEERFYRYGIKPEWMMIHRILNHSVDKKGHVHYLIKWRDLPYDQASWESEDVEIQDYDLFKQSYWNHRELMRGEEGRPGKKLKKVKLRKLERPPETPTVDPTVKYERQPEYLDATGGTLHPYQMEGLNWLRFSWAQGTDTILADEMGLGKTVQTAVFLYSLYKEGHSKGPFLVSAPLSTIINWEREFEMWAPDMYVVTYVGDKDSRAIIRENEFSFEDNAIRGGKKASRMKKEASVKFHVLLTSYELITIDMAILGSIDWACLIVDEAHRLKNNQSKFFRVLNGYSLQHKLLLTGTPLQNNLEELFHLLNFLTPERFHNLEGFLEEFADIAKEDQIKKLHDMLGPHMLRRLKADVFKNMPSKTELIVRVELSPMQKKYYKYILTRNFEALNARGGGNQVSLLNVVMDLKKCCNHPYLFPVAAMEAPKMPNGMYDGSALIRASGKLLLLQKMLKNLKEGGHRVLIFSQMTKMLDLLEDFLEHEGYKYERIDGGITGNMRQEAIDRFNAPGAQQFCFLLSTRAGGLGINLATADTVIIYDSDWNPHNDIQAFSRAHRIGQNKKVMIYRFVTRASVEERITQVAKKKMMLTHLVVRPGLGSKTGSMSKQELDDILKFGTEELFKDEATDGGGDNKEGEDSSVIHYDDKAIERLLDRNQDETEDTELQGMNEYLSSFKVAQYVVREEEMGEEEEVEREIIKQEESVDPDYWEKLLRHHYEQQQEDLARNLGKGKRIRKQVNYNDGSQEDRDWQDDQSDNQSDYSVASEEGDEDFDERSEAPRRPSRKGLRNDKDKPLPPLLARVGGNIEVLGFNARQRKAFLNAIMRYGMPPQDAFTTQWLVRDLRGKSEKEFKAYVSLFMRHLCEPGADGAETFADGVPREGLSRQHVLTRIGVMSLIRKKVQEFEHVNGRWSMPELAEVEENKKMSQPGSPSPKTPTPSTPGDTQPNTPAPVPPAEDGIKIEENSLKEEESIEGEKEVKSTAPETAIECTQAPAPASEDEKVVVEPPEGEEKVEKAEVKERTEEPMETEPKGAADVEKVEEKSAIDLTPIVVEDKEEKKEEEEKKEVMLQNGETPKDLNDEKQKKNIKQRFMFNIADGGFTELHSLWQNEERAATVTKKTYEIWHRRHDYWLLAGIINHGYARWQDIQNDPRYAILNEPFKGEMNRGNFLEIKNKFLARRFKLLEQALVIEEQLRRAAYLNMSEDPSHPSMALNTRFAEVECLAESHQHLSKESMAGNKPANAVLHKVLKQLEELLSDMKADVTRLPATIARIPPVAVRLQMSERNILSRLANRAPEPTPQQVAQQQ
Chain of UniProt P00915 (P00915 whole entry, looked up): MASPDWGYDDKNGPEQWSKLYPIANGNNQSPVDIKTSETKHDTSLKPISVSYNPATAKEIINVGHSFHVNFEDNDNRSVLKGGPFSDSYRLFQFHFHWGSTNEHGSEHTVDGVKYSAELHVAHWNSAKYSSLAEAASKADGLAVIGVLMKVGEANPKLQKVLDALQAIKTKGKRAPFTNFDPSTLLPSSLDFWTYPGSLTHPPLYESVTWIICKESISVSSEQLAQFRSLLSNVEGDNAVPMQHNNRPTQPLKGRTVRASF
Chain of UniProt Q01459 (Q01459 whole entry, looked up): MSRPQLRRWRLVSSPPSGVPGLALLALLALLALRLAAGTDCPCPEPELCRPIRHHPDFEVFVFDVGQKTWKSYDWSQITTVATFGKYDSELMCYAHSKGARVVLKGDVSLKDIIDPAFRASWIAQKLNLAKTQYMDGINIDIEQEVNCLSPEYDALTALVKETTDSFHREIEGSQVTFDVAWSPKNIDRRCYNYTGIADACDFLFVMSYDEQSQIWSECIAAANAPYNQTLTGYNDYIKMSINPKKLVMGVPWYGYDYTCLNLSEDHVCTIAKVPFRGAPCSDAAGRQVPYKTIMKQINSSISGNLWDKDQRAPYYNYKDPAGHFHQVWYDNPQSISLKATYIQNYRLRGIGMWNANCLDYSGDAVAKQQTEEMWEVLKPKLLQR
Chain of UniProt Q96KP4 (Q96KP4 whole entry, looked up): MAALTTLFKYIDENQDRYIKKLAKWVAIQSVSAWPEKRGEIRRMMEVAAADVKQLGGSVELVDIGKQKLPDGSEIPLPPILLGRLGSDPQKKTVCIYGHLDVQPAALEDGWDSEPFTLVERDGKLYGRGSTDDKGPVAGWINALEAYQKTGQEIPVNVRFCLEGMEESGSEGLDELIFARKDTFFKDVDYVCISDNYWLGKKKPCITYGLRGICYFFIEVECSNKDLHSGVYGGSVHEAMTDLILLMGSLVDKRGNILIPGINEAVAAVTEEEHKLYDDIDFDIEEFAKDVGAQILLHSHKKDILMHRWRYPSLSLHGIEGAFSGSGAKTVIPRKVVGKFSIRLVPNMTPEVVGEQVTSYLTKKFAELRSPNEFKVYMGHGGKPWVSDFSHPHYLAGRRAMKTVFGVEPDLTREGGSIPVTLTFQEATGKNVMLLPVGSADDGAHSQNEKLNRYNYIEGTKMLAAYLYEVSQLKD
Chain of UniProt P20674 (P20674 whole entry, looked up): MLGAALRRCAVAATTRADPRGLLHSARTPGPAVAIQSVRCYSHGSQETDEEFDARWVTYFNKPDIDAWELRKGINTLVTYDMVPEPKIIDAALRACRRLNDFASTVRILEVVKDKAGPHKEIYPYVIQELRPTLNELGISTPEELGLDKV
Chain of UniProt P21964 (P21964 whole entry, looked up): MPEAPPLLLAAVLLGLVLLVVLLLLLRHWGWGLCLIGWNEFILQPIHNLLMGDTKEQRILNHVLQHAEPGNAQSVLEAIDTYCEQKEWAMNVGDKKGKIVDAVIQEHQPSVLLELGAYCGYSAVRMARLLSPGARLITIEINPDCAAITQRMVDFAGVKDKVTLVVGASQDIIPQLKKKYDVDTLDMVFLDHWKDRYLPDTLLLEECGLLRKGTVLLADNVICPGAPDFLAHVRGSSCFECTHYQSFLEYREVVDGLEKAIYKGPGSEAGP
Chain of UniProt P41208 (P41208 whole entry, looked up): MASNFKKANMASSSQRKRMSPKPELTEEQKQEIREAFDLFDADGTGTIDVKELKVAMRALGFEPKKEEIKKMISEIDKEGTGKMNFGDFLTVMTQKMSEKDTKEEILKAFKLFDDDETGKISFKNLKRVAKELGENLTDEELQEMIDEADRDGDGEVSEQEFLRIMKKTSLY
Chain of UniProt P86791 (P86791 whole entry, looked up): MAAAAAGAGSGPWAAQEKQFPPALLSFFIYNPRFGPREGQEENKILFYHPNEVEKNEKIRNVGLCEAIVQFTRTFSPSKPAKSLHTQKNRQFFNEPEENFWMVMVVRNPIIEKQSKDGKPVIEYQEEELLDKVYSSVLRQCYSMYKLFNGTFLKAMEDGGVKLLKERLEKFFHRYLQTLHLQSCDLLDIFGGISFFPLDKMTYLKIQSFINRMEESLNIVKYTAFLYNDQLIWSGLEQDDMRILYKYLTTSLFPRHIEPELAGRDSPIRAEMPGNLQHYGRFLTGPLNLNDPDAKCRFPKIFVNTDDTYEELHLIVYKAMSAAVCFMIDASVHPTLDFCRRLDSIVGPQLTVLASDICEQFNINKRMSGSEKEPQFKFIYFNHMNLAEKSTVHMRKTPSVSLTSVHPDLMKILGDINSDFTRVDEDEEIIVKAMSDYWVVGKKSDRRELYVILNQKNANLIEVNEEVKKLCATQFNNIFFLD
Chain of UniProt P14854 (P14854 whole entry, looked up): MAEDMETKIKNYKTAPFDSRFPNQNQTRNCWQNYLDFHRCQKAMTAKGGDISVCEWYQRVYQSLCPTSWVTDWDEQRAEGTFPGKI

log2 fold change, inactive:
CD151 (UniProt P48509) 0.015, CBX1 (UniProt P83916) -0.025, CHCHD2 (UniProt Q9Y6H1) -0.002, CCNK isoform 4 (UniProt O75909) -0.021, CBR1 (UniProt P16152) 0.011, CASP2 (UniProt P42575) -0.035, COCH (UniProt O43405) -0.17, CTBS (UniProt Q01459) -0.069, CDKN2AIP (UniProt Q9NXV6) 0.021, CBS (UniProt P35520) -0.029, COMT (UniProt P21964) -0.019, CCDC9 (UniProt Q9Y3X0) -0.032, CHD4 isoform 2 (UniProt Q14839) -0.018, COX5A (UniProt P20674) -0.003, CLCN3 (UniProt P51790) -0.022, C4A (UniProt P0C0L4) -0.018, CCAR2 isoform 2 (UniProt Q8N163) 0.01, COPS4 (UniProt Q9BT78) 0, CDK16 isoform 2 (UniProt Q00536) -0.047, COPS3 (UniProt Q9UNS2) -0.027, C4orf33 (UniProt Q8N1A6) 0.01, COPS8 (UniProt Q99627) 0.025, CDK5RAP3 isoform 4 (UniProt Q96JB5) 0.122, CCZ1 (UniProt P86791) 0.007, CSTF2 (UniProt P33240) -0.061, COX6B1 (UniProt P14854) -0.023, CNDP2 (UniProt Q96KP4) 0.006, CPQ (UniProt Q9Y646) 0, CA1 (UniProt P00915) -0.055, CNN2 (UniProt Q99439) 0.052, CSNK2A2 (UniProt P19784) -0.008, CNOT2 (UniProt Q9NZN8) 0, CRK (UniProt P46108) -0.02, CETN2 (UniProt P41208) -0.131, CPSF1 (UniProt Q10570) -0.007, CSTF3 (UniProt Q12996) 0.044
